Here are results for 59 compounds from PubChem BioAssay AID686970 (National Center for Advancing Translational Sciences (NCATS), 2013).

Hit rate of the full screen: of about 360,000 compounds, about 6,000 (1.7%) were called active. Entries that show only a call come without a potency. About 8% were inconclusive and are not listed. This is one part of a sample in which actives are shown more often than they occur. The call rests on the fitted dose curve; in most records, active means well fitted cell-killing curve with a large enough effect; inconclusive means small, poorly fitted or top-dose-only effect, or effect the other way; inactive means flat fitted curve, though single readings scatter.
Potency means the concentration at half of the fitted maximal effect.

A short description of this experiment: qHTS for induction of synthetic lethality in tumor cells producing 2HG: qHTS for the HT-1080-NT fibrosarcoma cell line.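 Further: NT is the 2HG producing partner of a matched IDH1 knockdown line; nearly all actives have a fitted effect of over 55% in size.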 The note with it: HT-1080-NT fibrosarcoma viability, CellTiter-Glo ATP luminescence, 48 h; series mostly up to 46.1 µM. The method, boiled down:
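Compounds were tested in concentration-response format on HT-1080-NT cells for 48 hours at 37 degrees C. Cell viability came from CellTiter-Glo luminescence; curves were classified by r2, response magnitude and activity.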
In general terms: In qHTS, concentration-response curves come from the screen itself.
As for `CC1(C(=O)NS(=O)(=O)c2ccccc2)CCN1C(=O)C/C=C/c1ccccc1` (centres undefined), the Potency entry was “inactive”.
Same read-out and setting: under `CC(C)c1cc(C(=O)N(C)C2CCCN(Cc3ccccc3F)C2)n(C)n1` (centres undefined) stands “inactive”.
`Cc1sc2ncnc(SCC(=O)NC3CCS(=O)(=O)C3)c2c1C` (centres undefined): the Potency result was “inactive”.
Consider `CCc1ccc(C2C(C#N)=C(N)Oc3n[nH]c(CC(=O)OC)c32)cc1` (centres undefined), for which the Potency entry is “inactive”.
`CCOC(=O)N1CCN(S(=O)(=O)c2ccc(C(=O)Nc3ccc(F)cc3F)cc2)CC1`: the Potency is 1.78 µM (active).
Still for that read-out and setting: the result for `Cc1ccc(-n2c(SCC(=O)N/N=C/C=C/c3ccccc3[N+](=O)[O-])nc3ccccc3c2=O)cc1` reads “inactive”.
Still for that read-out and setting: the result for `CNS(=O)(=O)c1ccc2c(c1)[nH]c(=S)n2C` reads “inactive”; that for `CCCNC(=O)C1(C)CCN(C(=O)c2ccc(F)cc2Cl)C1` (centres undefined), “inactive”.
On the same count and under the same terms, under `CCOc1ccc2[nH]c(=O)c(CN(Cc3nnnn3CCc3ccccc3)CC3CCCO3)cc2c1` (centres undefined) stands “inactive”; under `O=C(NN=Cc1ccccc1O)NN=Cc1ccccc1O`, 8.2 µM (active); under `COc1ccc(C(C)(C)C)cc1NC(=O)CN(C)C1=NS(=O)(=O)c2ccccc21`, “inactive”.
Consider `Cc1ccc(S(=O)(=O)N2CC3C(=O)C[C@@H](c4ccccc4Cl)N(S(=O)(=O)c4ccc(C)cc4)C3CC2c2ccccc2)cc1` (some centres undefined), for which the Potency entry is “inactive”.
Still for that read-out and setting: the result for `NC(=O)c1ccccc1N(Cc1ccccc1)S(=O)(=O)c1ccccc1` reads “inactive”; that for `COc1cccc(-c2cccc(NC(=O)C3CCN(C4CCC4)CC3)c2)c1`, “inactive”; that for `COc1ccccc1NC(=O)C1=C(C)NC(=O)NC1c1ccc(C)s1` (centres undefined), “inactive”.
Same read-out and setting: the result for `COc1ccc(C(N)c2csc(NC(=O)Nc3cccc(C(F)(F)F)c3)n2)cc1` (centres undefined) reads 20.6 µM (active).
In the case of `CC1CCN(C(=O)c2ccc(S(=O)(=O)Cc3cc(F)ccc3F)c([N+](=O)[O-])c2)CC1`, the Potency was 11.6 µM (active).
Still for that read-out and setting: under `CC1CCCC(C)N1C(=O)COC(=O)c1ccccc1C(=O)c1ccccc1` (centres undefined) stands “inactive”.
On to `O=C(Nc1ccc(S(=O)(=O)Nc2ccccn2)cc1)c1ccccc1`, for which the Potency entry was “inactive”.
On to `Brc1ccc2nc(-c3ccccc3)c(Cc3ccccc3)n2c1`, for which the Potency result is “inactive”.
Still for that read-out and setting: under `COc1ccccc1-n1nnnc1S(=O)(=O)Cc1ccc(Cl)cc1` stands 20.6 µM (active).
Still for that read-out and setting: under `N#CCSc1nc(-c2ccccc2)nc2ccc(F)cc12` stands “inactive”; under `CC1(C(=O)Nc2ccc3c(c2)OCCO3)CCN1C(=O)Cc1cc(F)ccc1F` (centres undefined), “inactive”.
Same read-out and setting: the result for `CC(=O)c1cc(CN2CCC(C(=O)Nc3cccc(-c4cscn4)c3)CC2)cs1` reads “inactive”; that for `CN(C)CCCn1c(=O)n(Cc2ccccc2)c(=O)c2c3c(sc21)CCCCC3`, 16.4 µM (active).
`CC(=O)c1cccc(-c2cnc3c(NC=O)cc(-c4cccc(C(=O)N(C)C)c4)cn23)c1`: the Potency result is “inactive”.
On the same count and under the same terms, the result for `O=C(c1ccc(Oc2ccc(Cl)cc2)c([N+](=O)[O-])c1)N1CCCC1` reads “inactive”; that for `CC1=C(C(=O)N(C)C)CC(CC(=O)NCCN2CCOCC2)C(=O)N1Cc1ccccc1` (centres undefined), “inactive”.
Still for that read-out and setting: under `NS(=O)(=O)c1ccc(NC(=O)CSc2nnc3c(n2)[nH]c2ccccc23)cc1` stands “inactive”; under `Cc1ccccc1NC(=O)CSc1nc2ccc(Nc3nc(N4CCOCC4)nc(N4CCOCC4)n3)cc2s1`, “inactive”.
Regarding `Cc1ccc(S(=O)(=O)/N=C2\C=C(NS(=O)(=O)c3ccc(C)cc3)C(=O)c3ccccc32)cc1`, the Potency result is “inactive”.
`COc1ccccc1NC1=NC(c2ccc(Cl)cc2)N=C(N)N1` (centres undefined): the Potency is 10 µM (active).
The same measure, in the same setting: under `Cc1cc(=O)c2ccc(NC(=O)c3ccccc3)cc2[nH]1` stands “inactive”; under `NC(=O)NC(CC(=O)NNC(=O)c1ccccn1)c1ccc(Cl)cc1` (centres undefined), “inactive”; under `CCCCN1C[C@H](c2ccc(Br)cc2)[C@@H](CC(=O)Nc2ccc(Br)cc2)C1=O`, “inactive”.
For the compound `Cc1cc(C(=O)Nc2nnc(C3CC3)s2)c(C)s1`, the activity, negative = less viability is -2.13% [at 9.24 µM] (inactive).
Turning to `O=C(NOCc1ccccc1)c1cccc([N+](=O)[O-])c1`, the Potency result is “inactive”.
On the same count and under the same terms, under `CCC(c1nnnn1-c1ccc2c(c1)OCCO2)N1CCN(c2ccc(C(F)(F)F)cn2)CC1` (centres undefined) stands “inactive”; under `CC(NC(=O)c1ccccc1)C(=O)Nc1ccccc1` (centres undefined), “inactive”; under `N#Cc1c(-c2cccs2)nc(SCC(=O)c2ccc(Br)cc2)[nH]c1=O`, “inactive”.
Consider `Cc1[nH]c(=O)c(C(=O)/C=C/c2ccccc2)c2c1CCCC2`, for which the Potency is 7.08 µM (active).
Same read-out and setting: under `Cc1ccc(S(=O)(=O)N2CC[C@H]3[C@@H](C2)C(=O)C[C@@H](c2ccccc2)N3S(=O)(=O)c2ccc(C)cc2)cc1` stands “inactive”.
On the same count and under the same terms, under `Cc1ccccc1Cn1c(C)c(C(=O)NCc2cccc(C(F)(F)F)c2)sc1=O` stands “inactive”; under `CCC1CCCCN1CCCNC(=O)C1CCC(Cn2c(=O)[nH]c3ccccc3c2=O)CC1` (centres undefined), “inactive”.
Still for that read-out and setting: the result for `CN1CCN(C(=O)c2ccc(NC(=O)c3ccc(Br)o3)cc2)CC1` reads “inactive”; that for `Nc1ncnc2c1ncn2[C@@H]1O[C@H](CNC(=O)[C@H](N)Cc2cccnc2)[C@@H](O)[C@H]1O`, “inactive”; that for `OCCc1ccc(NCCc2ccco2)cc1`, “inactive”.
Regarding `CC(=O)c1cccc(-c2cnc3c(NC=O)cc(-c4ccccc4Oc4ccccc4)cn23)c1`, the Potency entry is “inactive”.
Still for that read-out and setting: under `CCN(CC)C(=O)C1=C(C)N(Cc2ccc(F)cc2)C(=O)C(CC(=O)NC2CCCC2)C1` (centres undefined) stands “inactive”; under `N#Cc1ccc(C(=O)Nc2nc(-c3cccs3)c(C(=O)C(F)(F)F)s2)cc1`, 2.91 µM (active).
Still for that read-out and setting: under `COC(=O)C[C@@H]1C=C[C@@H](NC(=O)c2cccnc2)[C@@H](CO)O1` stands “inactive”; under `CC(C)[C@H](NC(=O)c1ccccc1F)C(=O)Nc1cccc(S(=O)(=O)N2CCOCC2)c1`, “inactive”.
Same read-out and setting: the result for `COc1ccc(-c2ccc(C(=O)NCCN3CCOCC3)c3occc23)c(C)c1` reads 16.4 µM (active); that for `Cc1cccc(-c2cnc(C(O)c3ccc4ccccc4c3)[nH]2)c1` (centres undefined), “inactive”; that for `O=C(O)c1ccccc1Cc1ccc(F)c2ccccc12`, “inactive”.
For `O=C(Nc1nnc(C2CC2)s1)c1ccccn1`, the Potency is 7.08 µM (active).
Same read-out and setting: the result for `O=[N+]([O-])c1ccc(CN2CC(N3CCC(c4ccccc4)CC3)CS2(=O)=O)cc1` (centres undefined) reads “inactive”; that for `Cc1cccc(NS(=O)(=O)c2ccc(C)c(C(N)=O)c2)c1`, “inactive”; that for `CC1(Oc2cccc(F)c2)CCN(Cc2ccccc2OC(F)F)C1` (centres undefined), “inactive”.
